# Gli-Sufu block – antagonists of Gli-Sufu signaling; inhibition, % at 5 µM; 0.74% of 340,000 active; Sufu-KO-LIGHT fibroblasts, Gli luciferase reporter luminescence; AID 588413;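 active = inhibition above about 55%, limit read from the data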;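 also: 0% = DMSO-treated cells and 100% = wells with medium but no cells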
# Beta apoptosis – beta cell apoptosis inhibition; INS-1E cytokine-induced death, ATP luminescence, 48 h; percent of positive-control rescue, neutral wells zero; protection from apoptosis, % (no concentration beside the values); 0.8% of 300,000 active; AID 435005;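 active = Every replicate reaches about 75%, or at least half do and their mean reaches it too, limit read from the data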;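 also: 0% = cytokine-treated negative control wells and 100% = positive control rescue; higher means more ATP so stronger rescue from cytokine killing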
# Shn3 3UTR inh – inhibitors of Schnurri-3 3'UTR reporter in osteoblasts. inhibition, % at 12.5 µM. 0.52% of 360,000 active. Clone20 osteoblast Shn3 3'UTR firefly luciferase, 24 h. AID 588674;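 active = mean inhibition of at least 75% with every replicate also reaching 75%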;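 also: 0% = median of neutral control wells and 100% = pilot-screen positive control compound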
# CSC inhib – cancer stem cell inhibition; cancer stem cell-like cells viability, luminescence; inhibition, % at 7.5 µM; 1.1% of 300,000 active; AID 2717; in the data active = inhibition above about 75%; tested in HMLE shEcad cells
# PAX8 inh HTS – inhibitors of PAX8 transcriptional activity in RMG-I cells | RMG-I TPO-luciferase reporter, SteadyGlo, 24 h | inhibition, % at 12.6 µM | 1.2% of 360,000 active | AID 652154;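 active = mean replicate inhibition at least 60% with every replicate also reaching 60%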;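 also: luciferase light reporting Pax8 driven TPO promoter activity; plate controls were median of neutral control wells for no effect and mitoxantrone controls for full effect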
# Mdm2-MdmX inh – inhibitors of human Mdm2/MdmX interaction; O15151+Q00987; SaOS-2 split-luciferase Mdm2/MdmX complementation, luminescence; inhibition, % at 8 µM; 3% of 330,000 active; AID 485346;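 active = inhibition of at least 50% at 8 µM in the primary screen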
# Target sequence (O15151 whole entry, looked up): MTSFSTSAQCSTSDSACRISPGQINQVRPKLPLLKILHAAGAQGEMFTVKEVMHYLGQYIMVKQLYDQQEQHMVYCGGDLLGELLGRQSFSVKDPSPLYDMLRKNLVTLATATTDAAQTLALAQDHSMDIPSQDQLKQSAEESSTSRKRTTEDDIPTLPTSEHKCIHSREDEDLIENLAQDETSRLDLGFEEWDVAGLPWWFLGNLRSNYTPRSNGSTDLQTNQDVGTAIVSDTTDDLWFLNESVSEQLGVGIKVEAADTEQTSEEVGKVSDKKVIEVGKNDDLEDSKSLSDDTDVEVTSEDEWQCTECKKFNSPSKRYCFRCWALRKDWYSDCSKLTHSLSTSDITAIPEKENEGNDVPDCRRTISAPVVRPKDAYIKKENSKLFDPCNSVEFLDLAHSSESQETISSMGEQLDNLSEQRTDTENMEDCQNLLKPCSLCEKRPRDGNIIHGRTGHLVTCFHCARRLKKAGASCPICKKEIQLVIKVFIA
# Target sequence (Q00987 whole entry, looked up): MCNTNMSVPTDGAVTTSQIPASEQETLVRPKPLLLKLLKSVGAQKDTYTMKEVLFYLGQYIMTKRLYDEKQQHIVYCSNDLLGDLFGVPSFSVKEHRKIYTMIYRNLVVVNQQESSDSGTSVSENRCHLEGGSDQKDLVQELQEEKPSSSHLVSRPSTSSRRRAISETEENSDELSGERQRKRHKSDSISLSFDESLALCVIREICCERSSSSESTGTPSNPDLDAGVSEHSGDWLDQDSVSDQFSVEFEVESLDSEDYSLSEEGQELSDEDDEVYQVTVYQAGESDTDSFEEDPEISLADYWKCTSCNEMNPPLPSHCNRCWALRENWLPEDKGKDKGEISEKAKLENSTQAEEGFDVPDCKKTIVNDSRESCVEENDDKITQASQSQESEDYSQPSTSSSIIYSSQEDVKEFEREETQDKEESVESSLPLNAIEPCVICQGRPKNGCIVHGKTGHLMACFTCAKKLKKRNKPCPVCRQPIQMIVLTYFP
# Numbers without * were called inactive; ? = inconclusive; · = no result shown. A selection: hits, their analogues and other compounds. The true share with any hit is near 4%.
SMILES,Gli-Sufu block,Beta apoptosis,Shn3 3UTR inh,CSC inhib,PAX8 inh HTS,Mdm2-MdmX inh
O=C(/C=C/c1ccccc1)NC(=S)NNC(=O)c1cnccn1,-1,78*,57,87*,31,45
O=C(c1ccc(F)cc1)N1CC(=O)N2[C@H](CO)[C@@H](c3ccc(/C=C/c4ccccc4)cc3)[C@@H]2C1,·,·,·,·,69*,·
CCCN(C)C[C@H]1Oc2ncc(-c3ccncc3)cc2C(=O)N([C@@H](C)CO)C[C@@H]1C,·,·,·,·,-19,·
CCC1=NN(C(=O)c2cccc(Br)c2)C(O)(c2ccc(Br)cc2)C1 (stereo not given),37,?,47,105*,53,42
CO[C@@H]1CN(C)C(=O)c2cc(NC(=O)C3CC3)ccc2OC[C@H](C)N(C(C)=O)C[C@H]1C,·,·,·,·,-3,·
COc1ccccc1NS(=O)(=O)c1cccc(NC(=O)c2[nH]c(C)c(C(C)=O)c2C)c1,4,76*,43,-5,26,22
C[C@H]1CCCCO[C@H](CN(C)C(=O)Nc2ccc(F)cc2)[C@@H](C)CN([C@@H](C)CO)C(=O)c2cc(NS(=O)(=O)c3cn(C)cn3)ccc2O1,·,·,·,·,0,·
CO[C@@H]1CN(C)C(=O)c2cc(NC(=O)C3CC3)ccc2OC[C@H](C)N(CC2CCOCC2)C[C@H]1C,·,·,·,·,-11,·
COc1cc(OC)c(OC)cc1/C=C1\CC(C)C/C(=C\c2cc(OC)c(OC)cc2OC)C1=O (stereo not given),25,14,94*,12,74*,·
CC(C)NC(=O)Nc1ccc2c(c1)C(=O)N([C@@H](C)CO)C[C@H](C)[C@@H](CN(C)C(=O)NC(C)C)O2,·,·,·,·,-8,·
Cc1cccc(N2CCN(C(=O)c3cc4n(n3)C(C(F)(F)F)CC(c3ccco3)N4)CC2)c1C (stereo not given),-20,-3,14,84*,·,49
COc1cc(CNCCCN2CCOCC2)ccc1OCC(=O)Nc1cccc(C(F)(F)F)c1,10,-3,-3,7,·,44
O=c1[nH]cnc2c1sc1nc3c(c(-c4ccc(Cl)cc4)c12)CCC3,4,·,-7,-5,·,34
O=C(Cc1ccc(Cl)cc1)Nc1ccc(N2CCN(C(=O)c3ccco3)CC2)cc1,-3,-5,90*,-13,·,1
COc1cc(C2c3cc4c(cc3OC(NNC(N)=S)C2C)OCO4)cc(OC)c1OC (stereo not given),45,·,-22,·,85*,·
CCn1c(/C=C/c2c(C)n(CC)c3ccccc23)nc2ccccc2c1=O,-2,-1,0,·,72*,31
O=C(Nc1ccccc1)N1CCCCN2[C@H](CO)[C@H](c3ccc(C#Cc4ccccc4)cc3)[C@H]2C1,·,·,·,·,109*,·
O=C(Nc1ccc(-c2nc3ccccc3o2)cc1)c1ccc(N2CCOCC2)c([N+](=O)[O-])c1,·,99*,91*,7,·,34
CC1C(=NO)C(C)C(c2ccccc2)NC1c1ccccc1 (stereo not given),-1,2,27,2,·,-18
COc1ccccc1CNc1ccc(CNc2ncn[nH]2)cc1,-6,-1,5,1,-3,5
COc1cccc(S(=O)(=O)NCc2ccc(C(=O)Nc3cccc(Cl)c3)cc2)c1,11,10,19,99*,·,35
CN(C)CCCN(C(=O)c1ccc(C(=O)c2ccccc2)cc1)c1nc2c(F)cccc2s1,41,-1,-1,2,-11,40
CCCCCCOC(=O)c1ccc(N)cc1,-58,0,-98,68,-90,-30
C[C@H]1CN([C@@H](C)CO)S(=O)(=O)c2ccc(-c3cccc(C(=O)N(C)C)c3)cc2O[C@@H]1CN(C)C,·,·,·,·,7,·
CCc1ccc(NC(=O)Nc2ccon2)cc1,-36,-3,-49,2,-96,-12
SMILES,Gli-Sufu block,Beta apoptosis,Shn3 3UTR inh,CSC inhib,PAX8 inh HTS,Mdm2-MdmX inh
S=c1[nH]c2ccc3ccccc3c2[nH]1,0,-2,0,1,-22,0
C[C@@H]1CCCCO[C@H](CN(C)C(=O)Cc2ccccc2)[C@H](C)CN([C@H](C)CO)C(=O)c2cc(NS(=O)(=O)c3ccccc3)ccc2O1,·,·,·,·,2,·
CC(=NNC(=S)SCc1ccccc1)c1ccccn1,78*,·,?,·,5,·
Nc1c(C(=O)Nc2ccc(S(=O)(=O)N3CCCC3)cc2)sc2nc3cc4c(cc3cc12)CCC4,8,100*,34,6,-15,·
C[C@@H]1CN([C@@H](C)CO)C(=O)c2cc(C#CCc3ccccc3)cnc2O[C@@H]1CN(C)Cc1ccccc1,·,·,·,·,-8,·
CN(C)CC(=O)Nc1ccc2c(c1)[C@H]1C[C@@H](CC(=O)NCc3ccccc3)O[C@H](CO)[C@H]1O2,·,·,·,·,-9,·
COC(=O)Nc1nnc(-c2ccncc2)s1,-5,3,10,-3,·,25
COc1cc2c(c(OC)c1OC)-c1ccc(OC)c(=O)cc1C(N)CC2 (stereo not given),46,·,7,·,76*,·
O=C(C1=C(c2ccccc2)C(=O)c2ccccc2C1=O)c1ccccc1,15,·,93*,·,78*,·
CCC(=O)NC[C@H]1[C@H](c2ccccc2)[C@H](CO)N1C(=O)C1CCC1,·,·,·,·,6,·
C[C@@H]1CCCCO[C@H](CN(C)C(=O)Cc2ccccc2)[C@@H](C)CN([C@@H](C)CO)C(=O)c2cc(NC(=O)Nc3ccc(C(F)(F)F)cc3)ccc2O1,·,·,·,·,79*,·
CN1c2ccc(-c3ccc(C#N)cc3)cc2[C@@H]2[C@@H](CCN2C(=O)NC2CCCCC2)[C@@H]1CO,·,·,·,·,88*,·
O=C(c1ccccc1)N1Cc2ccccc2[C@H]2OC(c3ccc(OCCCO)cc3)=N[C@@]2(CCS(=O)(=O)c2ccccc2)C1=O,·,·,·,·,4,·
CCCCCCSc1ccc(-c2nc3ccc(C)cn3c2NCCCC)cc1OC,·,·,·,·,7,·
O=C(CSc1nc2ccccc2c(=O)n1-c1ccccc1)N/N=C/C=C/c1ccccc1[N+](=O)[O-],12,13,10,78*,12,17
Cc1nc(N2CCCCC2)c2c(C)c(C(=O)Nc3cccc(C(F)(F)F)c3)sc2n1,-8,27,7,·,1,30
C[C@H](CO)N1C[C@H](C)[C@H](CN(C)C(=O)CCN2CCCCC2)Oc2ncc(C#CCN(C)C)cc2C1=O,·,·,·,·,-21,·
Clc1nc(-c2cccnc2)nc2scc(-c3ccccc3)c12,-44,-8,-38,12,-52,18
Clc1ccccc1-c1nc2ccccc2[nH]1,-50,-4,·,4,-158,-58
CC(C)c1ccc(NC(=O)Nc2nc(C(N)C(C)C)cs2)cc1 (stereo not given),·,·,14,·,43,·
C[C@H](CO)N1C[C@H](C)[C@@H](CN(C)Cc2ccncc2)OCCCC[C@H](C)Oc2ccc(NC(=O)c3ccccc3)cc2C1=O,·,·,·,·,10,·

# Screening results deposited in PubChem by several laboratories.
